Assay outcomes (PubChem)
ELG1 genotox: genotoxicity induction in ELG1-luciferase HEK293T cells. 1.3% of 330,000 active. Potency, µM (series often up to 46 µM), inactives show at the top dose activity change, positive = activation, usual class: activators. HEK293T ELG1-luciferase reporter, luminescence, 16 h. AID 504466; also: % of control where 0% means no effect; nearly all actives have a fitted effect of over 60% in size
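Genotoxicity was scored as increased ELG1-luciferase reporter signal, measured by ONE-Glo luminescence (30 min, room temperature). Compound or vehicle exposure of the HEK293T reporter cells lasted 16 hr at 37°C.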
SMN2 splice up: increases expression of the SMN2 splice variant; HEK293 SMN2-luciferase splicing reporter, luminescence, 30-36 h; Potency, µM (highest dose often 46.1 µM), inactives show at the highest dose activity change, positive = activation, hits mostly activators; 2.8% of 210,000 active; AID 1458; also: % of control where 0% means no effect; nearly all actives have a fitted effect of over 55% in size
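qHTS luciferase splicing reporter: luminescence rises when SMN2 exon 7 is included in transfected HEK293 cells. Compound exposure lasted 30-36 h at 37C, with 4.5 mM final sodium butyrate as control, followed by a ONE-Glo read.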
Rab9 promoter act: Rab9 promoter activation. Huh7 Rab9 promoter-luciferase reporter, luminescence, 24 h. Potency, µM (series often up to 9.22 µM), without a hit: top-dose activation, negative = inhibition, hits mostly activators. 2.8% of 320,000 active; also: % of control where 0% means no effect; nearly all actives have a fitted effect of over 60% in size
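Rab9 promoter-driven luciferase in stably transfected Huh7 cells; 1500 cells/well rested 2 h, exposed to compound in DMSO for 24 h at 37 °C, 5% CO2. Luminescence read 10 min after adding luciferase reagent at ambient temperature.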
NPC1 promoter act: activators of NPC1 promoter | 2.4% of 320,000 active | Huh7 NPC1 promoter luciferase reporter, 24 h | Potency, µM (titrated, usually from 9.22 µM), without a hit: at the top dose activation, actives largely listed as activators | AID 485313; also: % of control where 0% means no effect; nearly all actives have a fitted effect of over 60% in size
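Luciferase expression driven by the NPC1 promoter was measured in stably transfected Huh7 cells after a 24 h compound incubation, using a luciferase reagent and a luminescence read.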
p53 reactivation: restores transcriptional activity of mutant p53; H1299 p53-A138V BP100-luciferase reporter, luminescence, 24 h; Potency, µM (highest dose often 92.2 µM), for the others: top-dose activity change, positive = activation, hits mostly activators; 0.063% of 320,000 active; also: % of control where 0% means no effect; nearly all actives have a fitted effect of over 45% in size
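p53-null H1299 cells stably carrying temperature-sensitive p53-A138V and a BP100-luciferase reporter were pinned with compounds (4-point, 1:5 series) and held 24 hrs at 37 deg C. Luminescence was read 10 min after detection reagent.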
FLuc counter: counter-screen for miR-21 project: firefly luciferase inhibitors or activators; P08659; Potency, µM (doses to about 57.5 µM), for inactives: top-dose activity change, negative = inhibition, most hits filed as inhibitors; purified FLuc, Km substrates, luminescence inhibition; 6.9% of 360,000 active;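 also: plate controls were vehicle for no effect and reference inhibitor for full effect; nearly all actives have a fitted effect of over 55% in size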
Target sequence (P08659 whole entry, looked up): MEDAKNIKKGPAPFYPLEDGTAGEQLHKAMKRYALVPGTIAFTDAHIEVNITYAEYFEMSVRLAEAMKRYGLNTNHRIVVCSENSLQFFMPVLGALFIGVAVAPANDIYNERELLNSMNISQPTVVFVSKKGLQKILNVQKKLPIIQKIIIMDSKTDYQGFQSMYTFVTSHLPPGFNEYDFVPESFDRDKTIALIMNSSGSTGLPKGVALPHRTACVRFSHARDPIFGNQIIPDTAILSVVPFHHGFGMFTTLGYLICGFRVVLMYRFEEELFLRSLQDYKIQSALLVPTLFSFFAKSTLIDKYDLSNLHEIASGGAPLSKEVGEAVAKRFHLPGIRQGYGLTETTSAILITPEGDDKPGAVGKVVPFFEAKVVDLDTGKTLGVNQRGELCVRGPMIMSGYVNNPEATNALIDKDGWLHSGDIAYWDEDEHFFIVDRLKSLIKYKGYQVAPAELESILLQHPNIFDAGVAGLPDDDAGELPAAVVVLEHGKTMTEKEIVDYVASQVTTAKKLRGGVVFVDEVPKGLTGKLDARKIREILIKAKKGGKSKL
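Biochemical qHTS of compounds, final roughly 60 µM downward over six points, against 10 nM purified firefly luciferase using Km concentrations of substrates (10 uM D-luciferin, 10 uM ATP) in Tris acetate pH 7.5 buffer; luminescence output.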
Active calls of the source: *; [ ] = dose if it differs, or a comment. Sampled rows, rich in hits. Any-hit rate of the full collection: about 7.3%. Calls follow the shape of the dose curve; as a rule, active = well fitted curve in the direction sought with a large enough effect; inconclusive = small, poorly fitted or top-dose-only effect, or another doubt; inactive = no such curve, though single readings can be large; an effect the other way counts as inactive or inconclusive. Potency is read from the fitted curve at half-maximal effect.

For O=c1cnc2cnc(Oc3cccc(Cl)c3)nc2n1C1CC1 the results were SMN2 splice up -32.2%.
Screening CCC(=O)N1c2ccccc2C(N(C(C)=O)c2ccccc2)CC1C (stereo unspecified) returned ELG1 genotox inconclusive, SMN2 splice up 5.62µM*, Rab9 promoter act -3.5%, NPC1 promoter act -12.1%, p53 reactivation -12.6% and FLuc counter 5.9%.
Cn1cccc1C(=O)N/N=C/c1c(Cl)cccc1Cl was read as ELG1 genotox 16.4µM*, Rab9 promoter act 2.82µM*, NPC1 promoter act 2.51µM*, p53 reactivation inconclusive and FLuc counter 10.7µM*.
`Cc1cccc(NC(=O)CCc2c(C)nn(-c3ccc(N4CCCCC4)nn3)c2C)c1` gave ELG1 genotox 8.7%, Rab9 promoter act inconclusive, NPC1 promoter act inconclusive, p53 reactivation inconclusive and FLuc counter 5.36µM*.
CCCCC/C=C\C/C=C\C/C=C\CCCCC(=O)NC(C)C(=O)O (stereo unspecified) was read as SMN2 splice up 2.2%.
`Cc1nn(-c2ccc(N3CCCCC3)nn2)c(C)c1CCC(=O)Nc1cc(F)ccc1F` gave ELG1 genotox 3.3%, Rab9 promoter act inconclusive, NPC1 promoter act inconclusive, p53 reactivation inconclusive and FLuc counter 4.78µM*.
Cc1cc(C)n(CC(=O)N/N=C/c2cccs2)n1 was read as ELG1 genotox 6.7%, SMN2 splice up -7.2%, Rab9 promoter act 3.1%, NPC1 promoter act -2.4%, p53 reactivation 26.8% and FLuc counter 16.9µM*.
`CC(C)(C)C(=O)Cn1ncc(N2CCCC2)c(Br)c1=O` gave ELG1 genotox inconclusive, SMN2 splice up 23.6%, Rab9 promoter act 3.98µM*, NPC1 promoter act inconclusive, p53 reactivation 5.2% and FLuc counter inconclusive.
Screening COc1ccc(/C=C/C(=O)N2CCN(c3ccccn3)CC2)cc1 returned ELG1 genotox -3.5%, Rab9 promoter act -0.9%, NPC1 promoter act 2.9%, p53 reactivation -5.7% and FLuc counter inconclusive.
`COc1ccc(N=Cc2c(O)cc(C)oc2=O)cc1` gave ELG1 genotox 5.9%, SMN2 splice up 2.3%, Rab9 promoter act 0.9%, NPC1 promoter act -5.5%, p53 reactivation inconclusive and FLuc counter 12µM*.
Screening O=C1CC(c2nc3ccccc3n2CCCOc2ccccc2)CN1c1ccc(F)cc1 (stereo unspecified) returned SMN2 splice up -6.3% and FLuc counter -18.9%.
Screening O=C(c1cccc([N+](=O)[O-])c1)c1ccc2c(c1)OCCOCCOCCOCCO2 returned ELG1 genotox -1.4%, Rab9 promoter act 0.6%, NPC1 promoter act -2.8%, p53 reactivation 6.2% and FLuc counter 4.6%.
`O=C(O)c1ccccc1OCc1nc2ccccc2s1` gave ELG1 genotox inconclusive, Rab9 promoter act 10.8%, NPC1 promoter act inconclusive, p53 reactivation inconclusive and FLuc counter 3.79µM*.
CCC(=O)NCCNc1nc2cc(C)cc(C)c2cc1C#N was read as ELG1 genotox 5.4%, SMN2 splice up 22.5%, Rab9 promoter act -7.8%, NPC1 promoter act -6.4%, p53 reactivation -3.7% and FLuc counter 5.1%.
`Cc1ccc(C)c(NC(=O)CSc2ncc3c(n2)-c2ccc(Cl)cc2N(C)S3(=O)=O)c1` gave FLuc counter -4.9%.
O=C(O)c1ccc2c(c1)C(=O)N(CCC1=CCCCC1)C2=O was read as ELG1 genotox -2.3%, SMN2 splice up 2.1%, Rab9 promoter act -8.7%, NPC1 promoter act -0.1%, p53 reactivation -1.0% and FLuc counter -8.0%.
For Cc1ccc(NC(=O)c2ccc(OC(F)F)cc2)cc1S(=O)(=O)N(C)C the results were ELG1 genotox 0.9%, SMN2 splice up -55.1%, Rab9 promoter act 0.3%, NPC1 promoter act 8.1%, p53 reactivation inconclusive and FLuc counter 9.53µM*.
For COc1ccc(/C=C/C(=O)NC(=S)N2CCN(c3ccccn3)CC2)cc1OC the results were ELG1 genotox -3.5%, Rab9 promoter act -3.4%, NPC1 promoter act -4.3%, p53 reactivation -0.6% and FLuc counter 23.9µM*.
Screening Cc1ccc2cc(NC(=O)c3ccccc3C)ccc2n1 returned ELG1 genotox inconclusive, Rab9 promoter act 3.55µM*, NPC1 promoter act 2.82µM*, p53 reactivation inconclusive and FLuc counter 5.36µM*.
CCN(CC)S(=O)(=O)c1cccc(C(=O)Nc2ccc3c(c2)OCO3)c1 was read as ELG1 genotox 5.8%, SMN2 splice up inconclusive, Rab9 promoter act inconclusive, NPC1 promoter act inconclusive, p53 reactivation 5.6% and FLuc counter 15.1µM*.
For Cc1cc(NCCCN2CCOCC2)n2ncc(-c3ccccc3)c2n1 the results were ELG1 genotox 9.2µM*, SMN2 splice up 15.8µM*, Rab9 promoter act 0.708µM*, NPC1 promoter act 1µM*, p53 reactivation inconclusive and FLuc counter 7.57µM*.
For COc1ccccc1-n1c(=O)c2c3c(sc2n(C)c1=O)CN(C(C)=O)CC3 the results were FLuc counter 0.5%.
Screening CC1(C)CC(=O)c2c(O)cc(OCc3ccc([N+](=O)[O-])cc3)cc2O1 returned ELG1 genotox inconclusive, SMN2 splice up 16.4%, Rab9 promoter act 3.55µM*, NPC1 promoter act 2.51µM*, p53 reactivation 21.9% and FLuc counter 4.78µM*.
`COc1cccc(NC(=O)c2sc3nc(C)c(C(=O)Nc4ccc(C)cc4C)c(-c4ccc(Br)cc4)c3c2N)c1` gave SMN2 splice up 12.6µM* and FLuc counter -4.9%.
Screening Cc1cccc(NC(=O)CN2C(=O)C3(SCC(=O)N3c3ccccc3)c3ccccc32)c1 (stereo unspecified) returned FLuc counter -10.9%.
Screening COc1ccc(C(=O)N2N=C(c3cccc(OC)c3)CC2(O)C(F)(F)F)cc1 (stereo unspecified) returned ELG1 genotox -1.6%, SMN2 splice up 1.3%, Rab9 promoter act -10.7%, NPC1 promoter act -1.8%, p53 reactivation -10.6% and FLuc counter 8.6%.
For CC1=CC(=O)C2=C(C)CC[C@@H]3[C@@H](OC(=O)[C@H]3C)[C@H]12 the results were SMN2 splice up 3.3%[20.6 µM].
For CC(C)(C)c1ccc(O)c(CN(Cc2cc(C(C)(C)C)ccc2O)C2CCCCC2)c1 the results were SMN2 splice up -8.0%[9.22 µM].
